Test results published in the supplement of paper PMC12645437, “Orthogonal IMiD-Degron Pairs Induce Selective Protein Degradation in Cells” (ACS Chemical Biology, 2025).
Whole data set: some 8,300 sequences, median “log2 fold change of degron read counts, EGFP-low vs EGFP+ sorted cells (limma voom), compound-induced degradation” near -1.1, cut for the highest 2% near 3.2. For the sample, the highest values were picked, then their nearest neighbours and some sequences at random.

T1: CRBN, Q96SW2
T1 chain: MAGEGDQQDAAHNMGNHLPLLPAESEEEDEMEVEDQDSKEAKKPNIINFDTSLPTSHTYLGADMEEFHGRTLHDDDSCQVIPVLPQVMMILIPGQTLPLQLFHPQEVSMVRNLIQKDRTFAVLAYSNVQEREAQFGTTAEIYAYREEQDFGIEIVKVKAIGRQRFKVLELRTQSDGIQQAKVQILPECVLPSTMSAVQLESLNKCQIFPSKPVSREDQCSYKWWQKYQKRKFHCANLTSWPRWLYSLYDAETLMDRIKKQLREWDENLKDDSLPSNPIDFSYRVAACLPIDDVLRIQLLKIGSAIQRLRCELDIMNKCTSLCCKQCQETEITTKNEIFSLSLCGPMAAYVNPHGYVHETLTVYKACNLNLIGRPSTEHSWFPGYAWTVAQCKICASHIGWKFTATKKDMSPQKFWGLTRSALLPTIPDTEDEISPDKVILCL


Target: T1, CRBN, Q96SW2
Test: log2 fold change of degron read counts, EGFP-low vs EGFP+ sorted cells (limma voom), compound-induced degradation; higher = more compound-induced degradation of the degron-EGFP fusion; degrons are variants of IKZF1/3 zinc finger 2; compound dose not given here
Settings: Jurkat, 18 h
[1] = compound: compound 19 (5-tert-butyl-thalidomide)
[2] = compound: compound 22 (5-morpholino-thalidomide)
[3] = compound: compound 33 (diphenyl IMiD analogue)
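Note: pooled lentiviral library of zinc finger degron-EGFP fusions in mCherry-positive Jurkat cells, FACS-sorted after compound exposure, with degron abundance counted by next-generation sequencing.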

Sequence | log2 fold change of degron read counts [1] | log2 fold change of degron read counts [2] | log2 fold change of degron read counts [3] | log2 fold change of degron read counts (compound: thalidomide)
FCCNQCGREFTQKGNLLRHIKL [46F_47C_49N_50Q_52G_53R_54E_55F_67L_, Q9UKT9] | -3.21 | -3.01 | -3.16 | -3.5
FYCDVCGAIFTQKGNLLRHIKL [46F_47Y_49D_50V_52G_53A_54I_55F_67L_, Q9UKT9] | 0.745 | 0.688 | -0.626 | -1.86
LYCEICGFWCTQKGNLLRHIKL [46L_47Y_49E_50I_52G_53F_54W_55C_67L_, Q9UKT9] | 1.69 | 1.16 | 1.94 | 0.136
FTCEICGAGFTQKGNLLRHIKL [46F_47T_49E_50I_52G_53A_54G_55F_67L_, Q9UKT9] | 2.35 | 2.19 | 2.28 | 2.27
FHCEICGAGFTQKGNLLRHIKL [46F_47H_49E_50I_52G_53A_54G_55F_67L_, Q9UKT9] | 3.51 | 1.13 | 1.93 | -0.622
FDCEICGAGFTQKGNLLRHIKL [46F_47D_49E_50I_52G_53A_54G_55F_67L_, Q9UKT9] | 1.89 | -1.13 | -0.599 | -0.0656
FICEICGAGFTQKGNLLRHIKL [46F_47I_49E_50I_52G_53A_54G_55F_67L_, Q9UKT9] | 0.51 | 2.54 | 1.87 | 2.76
FRCEICGAGFTQKGNLLRHIKL [46F_47R_49E_50I_52G_53A_54G_55F_67L_, Q9UKT9] | 2.78 | 1.83 | 2.46 | 1.7
FFCEICGAGFTQKGNLLRHIKL [46F_47F_49E_50I_52G_53A_54G_55F_67L_, Q9UKT9] | 3.51 | 2.9 | 1.61 | 0.677
FNCEQCGAGFTQKGNLLRHIKL [46F_47N_49E_50Q_52G_53A_54G_55F_67L_, Q9UKT9] | -0.14 | -2.54 | -2.33 | -2.8
FNCEICGAGFTQKGNLLRHIKL [46F_47N_49E_50I_52G_53A_54G_55F_67L_, Q9UKT9] | 3.46 | 0.722 | -0.0429 | -0.254
FACEICGAGFTQKGNLLRHIKL [46F_47A_49E_50I_52G_53A_54G_55F_67L_, Q9UKT9] | 3.75 | 1.86 | 0.304 | 0.339
FWCNICGAFFTQKGNLLRHIKL [46F_47W_49N_50I_52G_53A_54F_55F_67L_, Q9UKT9] | 1.6 | 2.32 | 0.971 | -0.294
FKCNVCGASFTQKGNLLRHIKL [46F_47K_49N_50V_52G_53A_54S_55F_67L_, Q9UKT9] | -1.29 | -2.06 | -3.02 | -1.88
FFCNQCGRKFTQKGNLLRHIKL [46F_47F_49N_50Q_52G_53R_54K_55F_67L_, Q9UKT9] | -2.1 | -2.17 | -2 | -2.57
FRCPVCGAFFTQKGNLLRHIKL [46F_47R_49P_50V_52G_53A_54F_55F_67L_, Q9UKT9] | -0.609 | -0.0858 | 1.19 | 1.19
LKCNQCGFCCTQKGNLLRHIKL [46L_47K_49N_50Q_52G_53F_54C_55C_67L_, Q9UKT9] | -2.31 | -2.82 | -2.5 | -1.52
LFCEICGFDCTQKGNLLRHIKL [46L_47F_49E_50I_52G_53F_54D_55C_67L_, Q9UKT9] | -1.8 | -2.4 | -2.23 | -1.77
FICNQCGACFTQKGNLLRHIKL [46F_47I_49N_50Q_52G_53A_54C_55F_67L_, Q9UKT9] | -2.25 | -1.71 | -0.536 | -1.25
FKCPICGHAFTQKGNLLRHIKL [46F_47K_49P_50I_52G_53H_54A_55F_67L_, Q9UKT9] | -2.73 | -2.8 | -3.02 | -2
FHCPICGHWFTQKGNLLRHIKL [46F_47H_49P_50I_52G_53H_54W_55F_67L_, Q9UKT9] | -1.67 | -2.48 | -1.12 | -1.62
FWCEICGAGFTQKGNLLRHIKL [46F_47W_49E_50I_52G_53A_54G_55F_67L_, Q9UKT9] | 3.64 | 2.88 | 1.29 | -0.285
FECEICGAGFTQKGNLLRHIKL [46F_47E_49E_50I_52G_53A_54G_55F_67L_, Q9UKT9] | 1.97 | -1.47 | 0.9 | 1.53
FLCEICGAGFTQKGNLLRHIKL [46F_47L_49E_50I_52G_53A_54G_55F_67L_, Q9UKT9] | 2.55 | -0.336 | 1.28 | 0.798
FYCEICGAGFTQKGNLLRHIKL [46F_47Y_49E_50I_52G_53A_54G_55F_67L_, Q9UKT9] | 3.64 | 3.17 | 2.39 | 0.707
FGCEICGAGFTQKGNLLRHIKL [46F_47G_49E_50I_52G_53A_54G_55F_67L_, Q9UKT9] | 2.12 | 0.308 | 1.02 | -0.108
FQCEICGAGFTQKGNLLRHIKL [46F_47Q_49E_50I_52G_53A_54G_55F_67L_, Q9UKT9] | 2.81 | 1.87 | 1.48 | 3.09
FGCNICGALFTQKGNLLRHIKL [46F_47G_49N_50I_52G_53A_54L_55F_67L_, Q9UKT9] | -0.269 | 0.462 | 1.6 | -0.293
